KCNQ2 pot – KCNQ2 (rat) channel potentiation; actives 0.54% (n = 310,000); B-score at 10 µM; CHO-K1 KCNQ2, FluxOR thallium flux fluorescence; hits give high values;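 active = fluorescence ratio B-score at least 3 SD of library B-scores, with initial fluorescence B-score within 3 of them, cut at about 5.3 in these data; same plate scores as AID 2156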;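 also: B-score of peak minus minimum over baseline fluorescence ratio after K+ and Tl+ stimulus; positive B-score means potentiation of KCNQ2 with more thallium influx and brighter signal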
Target sequence (O88943 whole entry, looked up): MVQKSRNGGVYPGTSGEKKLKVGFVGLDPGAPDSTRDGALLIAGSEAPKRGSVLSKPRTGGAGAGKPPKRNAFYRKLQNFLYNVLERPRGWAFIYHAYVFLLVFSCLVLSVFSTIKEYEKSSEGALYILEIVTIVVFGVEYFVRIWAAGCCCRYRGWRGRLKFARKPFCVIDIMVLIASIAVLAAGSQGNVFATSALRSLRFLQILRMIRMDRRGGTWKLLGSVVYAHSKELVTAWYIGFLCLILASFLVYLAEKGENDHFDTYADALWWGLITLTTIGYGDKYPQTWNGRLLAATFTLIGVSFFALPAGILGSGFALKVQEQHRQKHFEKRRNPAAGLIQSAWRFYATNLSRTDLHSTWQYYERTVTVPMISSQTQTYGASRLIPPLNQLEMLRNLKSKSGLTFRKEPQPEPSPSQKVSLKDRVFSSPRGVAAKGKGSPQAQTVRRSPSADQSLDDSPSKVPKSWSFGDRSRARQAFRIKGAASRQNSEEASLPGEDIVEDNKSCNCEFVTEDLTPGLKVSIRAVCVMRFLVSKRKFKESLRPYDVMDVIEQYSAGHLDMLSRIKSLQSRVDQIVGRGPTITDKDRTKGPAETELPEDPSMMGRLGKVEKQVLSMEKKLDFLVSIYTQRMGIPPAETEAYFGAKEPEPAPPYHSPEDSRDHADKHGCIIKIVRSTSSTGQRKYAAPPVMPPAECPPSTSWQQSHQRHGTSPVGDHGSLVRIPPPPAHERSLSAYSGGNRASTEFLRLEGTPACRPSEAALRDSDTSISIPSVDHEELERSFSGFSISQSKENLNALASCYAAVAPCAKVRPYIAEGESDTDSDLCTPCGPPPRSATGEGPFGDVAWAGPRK
KCNQ2 block – KCNQ2 (rat) channel inhibition; actives 1.1% (n = 310,000); O88943; AID 2156; B-score at 10 µM; CHO-K1 KCNQ2, FluxOR thallium flux, 20 min; hits give low values;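 active = fluorescence ratio B-score at most minus 3 library SDs, with starting brightness B-score within 2 library SDs, cut at about -5.5 in these data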
Kir21 confirm – confirmation of mouse Kir2.1 potassium channel inhibitors; Kir2.1-expressing cells, FluxOR thallium flux fluorescence; hits give low values; actives 41% (n = 2,300); AID 2032; shares compounds with KCNQ2 pot; Tl flux remaining, % of negative control (hits give low values), % at 10 µM;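 active = Primary-screen hit whose thallium flux fell at least 3 control SD below untreated wells in both duplicates, with normal baseline fluorescence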;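 also: 0% = blank wells without stimulus and 100% = stimulated no-compound controls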
HEK293 Tl flux – alters thallium flux in parental HEK293 cells, Kir2.1 counter-screen; shares compounds with KCNQ2 pot; FluxOR thallium flux fluorescence; 0% = unstimulated blank wells; FluxOR signal as % of negative control (100 = no effect), % at 10 µM; actives 19% (n = 2,300); AID 2105;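 active = dye signal at least 3 control SD above or below untreated wells in both duplicates, raw fluorescence within 3, either direction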;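 also: percent is based on the flux ratio of peak minus minimum fluorescence over baseline F0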
CHO-K1 Tl ctr – alters thallium flux in parental CHO-K1 cells, KCNQ2 counter-screen; shares compounds with KCNQ2 pot; FluxOR thallium flux fluorescence; zero = vehicle mean+3SD, 100% = vehicle-minus-blank window; activity increase over 3SD of controls, % at 10 µM; actives 43% (n = 1,200);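 active = signal rise of at least 3 SD above the untreated control mean, in both duplicate wells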;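 also: counter screen of KCNQ2 potentiator hits so any rise reflects channel-independent effects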
KCNQ1 sel pot – selectivity of KCNQ2 potentiators: effect on human KCNQ1; shares compounds with KCNQ2 pot; CHO KCNQ1 stable, FluxOR thallium flux fluorescence; beyond 3SD, as % of vehicle-control signal; activation over 3SD threshold, % at 10 µM; actives 28% (n = 1,200); AID 2283;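 active = fluorescence ratio rise of at least 3 SD of vehicle wells above their mean, in both replicate wells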;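 also: 0% = vehicle mean plus 3 SD and 100% = vehicle minus unstimulated blank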
KCNQ2 pot confirm – rat KCNQ2 channel potentiator confirmation | shares compounds with KCNQ2 pot | CHO-KCNQ2 cells, FluxOR thallium flux fluorescence | AID 2287 | actives 68% (n = 1,200) | potentiation, less the hit threshold, % at 10 µM;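 active = fluorescence ratio rising 3 SD or more over the vehicle control mean in both replicates, plus primary screen hit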;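 also: peak minus minimum thallium fluorescence divided by baseline after K/Tl stimulus; 0% = vehicle mean plus 3 SD and 100% = vehicle minus unstimulated blank difference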
Kir21 spec – selectivity of KCNQ2 potentiators: effect on mouse Kir2.1 | shares compounds with KCNQ2 pot | HEK293 Kir2.1, FluxOR thallium flux fluorescence | activity over 3SD threshold, % at 10 µM | actives 2% (n = 1,200);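 active = fluorescence ratio rise of at least 3 SD above the vehicle-control mean, seen in both replicates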;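 also: 0% = vehicle mean plus 3 SD and 100% = vehicle minus no-stimulus blank window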
KCNQ2 W236L MoA – rat KCNQ2 W236L mutant potentiation by KCNQ2 potentiators | shares compounds with KCNQ2 pot | CHO KCNQ2-W236L, automated patch clamp current | current increase over 3SD of negative controls (%), hits give high values, % at 25 µM | actives 10% (n = 940) | AID 2558;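 active = current increase at least 3 SD of the untreated controls above them in both duplicate recordings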
* marks the source's active call; other numbers are inactive results. Shown are actives, neighbours in structure and some others; about 1.6% of the full set was active somewhere.

How did COCCNC(=O)/C(C#N)=C/c1ccc(O)cc1 do in these assays?
KCNQ2 pot: 0.47; KCNQ2 block: inactive

Results for O=C(COC(=O)c1cccc(C(=O)OCC(=O)NC2CC2)n1)NC1CC1 ?
KCNQ2 pot: 0.49; KCNQ2 block: inactive

Results for Cc1[nH]n(-c2ccccc2)c(=O)c1N=Nc1nccs1 ?
KCNQ2 pot: 15*; KCNQ2 block: inactive; Kir21 confirm: inactive; HEK293 Tl flux: 550%*; CHO-K1 Tl ctr: -6; KCNQ1 sel pot: 16*; KCNQ2 pot confirm: 91*; Kir21 spec: 18*; KCNQ2 W236L MoA: inactive

What do the screens show for `Cc1cccc(NC(=O)CSCC(=O)Nc2ccccc2C(=O)NC2CC2)c1`?
KCNQ2 block: inactive

Results for Cc1ccc(O)c(Nc2nc(-c3ccccc3)nc3ccccc23)c1 ?
KCNQ2 pot: 0.61; KCNQ2 block: inactive

What do the screens show for `COc1cc(OC)c(C2CC(=O)N3CN(C)CSC3=C2C#N)cc1OC` (stereo not drawn)?
KCNQ2 pot: 1.3; KCNQ2 block: inactive

Results for COC(=O)c1c(NC(C)=O)sc2c1CCCC2 ?
KCNQ2 block: inactive

How did COc1ccc(CNC(=O)COC(=O)[C@H](Cc2c[nH]c3ccccc23)NC(=O)c2cccs2)cc1 do in these assays?
KCNQ2 block: inactive

How did COC(=O)CSc1nc2c(c(-c3ccco3)c1C#N)CCCC2 do in these assays?
KCNQ2 pot: 11*; KCNQ2 block: inactive; Kir21 confirm: inactive; HEK293 Tl flux: inactive; CHO-K1 Tl ctr: 7.8*; KCNQ1 sel pot: -35; KCNQ2 pot confirm: 28*; Kir21 spec: -36; KCNQ2 W236L MoA: inactive

Results for Cc1nn(-c2ccccc2)c(Cl)c1/C=C1\SC(=S)NC1=O ?
KCNQ2 pot: 13*; KCNQ2 block: inactive; Kir21 confirm: inactive; HEK293 Tl flux: 412%*; CHO-K1 Tl ctr: -1; KCNQ1 sel pot: -14; KCNQ2 pot confirm: 215*; Kir21 spec: -13; KCNQ2 W236L MoA: inactive

What do the screens show for `CCC(C)[C@H](NC(=O)N1CC(=O)Nc2ccccc21)C(=O)N1CCC[C@H]1C(=O)O` (stereo partly drawn)?
KCNQ2 pot: 0.35; KCNQ2 block: inactive

How did O=c1c2ccc(Cl)cc2nc(-c2cccc(C(F)(F)F)c2)n1O do in these assays?
KCNQ2 pot: 18*; KCNQ2 block: inactive; Kir21 confirm: inactive; HEK293 Tl flux: 498%*; CHO-K1 Tl ctr: -12; KCNQ1 sel pot: -13; KCNQ2 pot confirm: 66*; Kir21 spec: 4.2*; KCNQ2 W236L MoA: inactive

How did CCC(=NCc1ccco1)c1c(C(F)(F)F)[nH]n(-c2nc3ccccc3s2)c1=O do in these assays?
KCNQ2 pot: 7.8*; KCNQ2 block: inactive; Kir21 confirm: inactive; HEK293 Tl flux: inactive; CHO-K1 Tl ctr: -7; KCNQ1 sel pot: -12; KCNQ2 pot confirm: -19; Kir21 spec: -38

How did CCc1ccc(S(=O)(=O)N2CCN(C(=O)c3cccnc3)CC2)cc1 do in these assays?
KCNQ2 pot: 0.04; KCNQ2 block: inactive

What do the screens show for `CSc1ccccc1NC(=O)CO/N=C(\C)c1cc2ccccc2o1`?
KCNQ2 block: inactive

Results for S=C(NCc1ccco1)NC1CCCc2ccccc21 (stereo not drawn) ?
KCNQ2 block: inactive

What do the screens show for `Cc1ccc(-n2cccc2C(=S)N=P(N(C)C)(N(C)C)N(C)C)cc1`?
KCNQ2 block: inactive; Kir21 confirm: inactive; HEK293 Tl flux: inactive

How did CCCC(=Nc1ccccc1OC)C1=C(O)CC(c2ccccc2)CC1=O (stereo not drawn) do in these assays?
KCNQ2 block: inactive

Results for O=C(c1ccc(Cl)cc1)C1CCN(C(=O)c2ccc(F)cc2)CC1 ?
KCNQ2 block: inactive

Results for CCc1nc(C)cn1S(=O)(=O)c1cc(F)ccc1OC ?
KCNQ2 pot: 1.9; KCNQ2 block: inactive

How did Cc1cc(C)c(S(=O)(=O)Nc2ccc(O)cc2)cc1C do in these assays?
KCNQ2 pot: 10*; KCNQ2 block: inactive; CHO-K1 Tl ctr: -11; KCNQ1 sel pot: 1.5*; KCNQ2 pot confirm: 40*; Kir21 spec: -81; KCNQ2 W236L MoA: inactive

How did O=C(c1ccc(Br)cc1)N1CCN(Cc2ccccc2)CC1 do in these assays?
KCNQ2 block: inactive

Results for O=C(Cc1ccccc1)N/N=C/c1cc(Br)cc(Br)c1O ?
KCNQ2 pot: 7*; KCNQ2 block: inactive; Kir21 confirm: inactive; HEK293 Tl flux: inactive; CHO-K1 Tl ctr: 4.9*; KCNQ1 sel pot: -25; KCNQ2 pot confirm: -9; Kir21 spec: -36; KCNQ2 W236L MoA: inactive

How did COc1c(C(=O)NNC(=O)c2ccccc2)csc1Br do in these assays?
KCNQ2 pot: 0.84; KCNQ2 block: inactive

How did Cc1cc(C)c(NC(=O)c2ccoc2C)c(C)c1 do in these assays?
KCNQ2 pot: 6.1*; KCNQ2 block: inactive; Kir21 confirm: inactive; HEK293 Tl flux: inactive; CHO-K1 Tl ctr: -3; KCNQ1 sel pot: -3; KCNQ2 pot confirm: 9.5*; Kir21 spec: -16; KCNQ2 W236L MoA: inactive

What do the screens show for `COc1ccc(-n2c(-c3ccc(Br)cc3)c[n+]3c2CCc2ccccc2-3)cc1`?
KCNQ2 block: inactive; Kir21 confirm: 60%*; HEK293 Tl flux: 74%*

How did C=CCN(C(=O)c1oc2c(Cl)cc(C)cc2c1C)C1CCS(=O)(=O)C1 (stereo not drawn) do in these assays?
KCNQ2 block: inactive

How did Cc1occc1C(=O)Nc1ccc2c(c1)CCC2 do in these assays?
KCNQ2 pot: 7.2*; KCNQ2 block: inactive; Kir21 confirm: inactive; HEK293 Tl flux: inactive; CHO-K1 Tl ctr: -4; KCNQ1 sel pot: -4; KCNQ2 pot confirm: 32*; Kir21 spec: -44; KCNQ2 W236L MoA: inactive

How did C=CCN(CC=C)C(=S)NC(=O)c1ccc(-c2ccccc2)cc1 do in these assays?
KCNQ2 pot: 7.3*; KCNQ2 block: inactive; Kir21 confirm: inactive; HEK293 Tl flux: 420%*; CHO-K1 Tl ctr: -3; KCNQ1 sel pot: 22*; KCNQ2 pot confirm: 89*; Kir21 spec: -4; KCNQ2 W236L MoA: inactive

What do the screens show for `CCOC(=O)C(=O)Nc1nc(-c2ccccc2)c(-c2ccccc2)o1`?
KCNQ2 block: inactive

Results for O=C(O)CCCCCNC(=O)C(=O)C1C(=O)Nc2ccccc21 (stereo not drawn) ?
KCNQ2 block: inactive
